In PubChem BioAssay AID1239 (SRMLSC, 2008) one finds fold change data, which are given here for 68 compounds.

The structures appear in SMILES notation. Out of some 190,000 compounds screened, about 3,100 (1.6%) were called active. Cut-off read from the data, not from the text of the source: active = fold change above about 3.3; inconclusive = no clear call, values can overlap the other calls; inactive = below that. This excerpt belongs to a sample that is enriched for actives.

A short description of the assay: activators of NF-kB expression in neurons, primary screen, cell-based, HTS (AID 1239). As to conditions: human neuronal cells, NF-kB reporter expression; at 12.5 µM; active compounds read high.
For the compound `CC(=O)Nc1cccc(-c2cnc3ccccc3n2)c1`, the fold change is 2.74 (inactive).
The same measure for `O=C(COc1ccc([N+](=O)[O-])cc1)Nc1ccc(N2CCCC2)cc1`: 1.07 (inactive); for `NC(=O)c1ccc(N2CCOCC2)nc1`: 0.96 (inactive).
`COc1ccccc1-n1ccnc1SCC(=O)NC(C)(C)C`: the fold change was 1.09 (inactive).
Regarding `CC(C)n1c(=O)[nH]c2cc(C(=O)Nc3ccccc3)ccc21`, the fold change was 1.9 (inactive).
Take `Cc1nc2ccccc2c(C)c1C(=O)c1ccc(F)cc1`: the fold change was 0.8 (inactive).
On to `Cc1cc(C(=O)N/N=C\C(Br)=C\c2ccccc2)c(C)o1`, for which the fold change was 1.27 (inactive).
Take `COc1ccc(-c2nc3cnccn3c2NC(C)(C)CC(C)(C)C)cc1O`: the fold change is 0.68 (inactive).
The value for `O=C(Nc1cccc([N+](=O)[O-])c1)c1ccc2c(c1)OCO2` was 1.37 (inactive).
The same measure for `COc1ccc(-c2nnc(SCC(=O)c3cccs3)o2)c(OC)c1`: 5.16 (active).
The value for `CCc1ccc(NC(=O)N2CCN(c3ccccc3)CC2)cc1` was 1.34 (inactive); that for `CCCC(=O)Nc1ccc(C(=O)NCCCn2ccnc2)cc1` was 1.01 (inactive); that for `CCS(=O)(=O)Nc1ccc(C2=NN(C(C)=O)C(c3cccs3)C2)cc1` (stereo not drawn) was 1.16 (inactive).
On to `COc1ccccc1-c1cc(C(=O)N2CCCCC2)no1`, for which the fold change is 6.86 (active).
The same measure for `O=C(O)CSCC(=O)Nc1ccc(C(F)(F)F)cc1`: 1.18 (inactive).
The value for `COc1ccc2nc(Nc3nc(-c4ccncc4)cs3)sc2c1` was 1.6 (inactive); that for `O=c1[nH]n(-c2ccc([N+](=O)[O-])cc2)c(=O)c2ccccc12` was 1 (inactive).
For the compound `N/C(=N\OC(=O)CCc1ccccc1)c1cccnc1`, the fold change was 1.31 (inactive).
The value for `Cc1ccccc1OCCC(=O)Nc1c(C)n(C)n(-c2ccccc2)c1=O` was 0.99 (inactive).
The value for `CCC(=O)NC(=Nc1nc2ccccc2s1)NC(=O)CC` was 6.73 (active); that for `O=C(Nc1ccn(Cc2ccccc2)n1)c1n[nH]c([N+](=O)[O-])c1Cl` was 3.79 (active); that for `CCOc1ncccc1C(=O)OCc1cn2cc(Cl)ccc2n1` was 1.18 (inactive).
For `O=c1[nH]c(CCl)nc2cc(-c3ccc(Cl)cc3)sc12`, the fold change is 4.29 (active).
The same measure for `CCCNS(=O)(=O)c1ccc(CCC(=O)N2CCCC2)cc1`: 1.25 (inactive); for `CCCC(=O)Nc1cccc(-c2cn3ccsc3n2)c1`: 1.3 (inactive); for `CCCCCCOc1ccc(OC(=O)c2cccnc2)cc1`: 5.55 (active).
The same measure for `O=C(O)/C=C/c1cn(-c2ccccc2)nc1-c1cccs1`: 1.14 (inactive); for `Cc1cc(NC(=O)CSCc2ccccc2C)no1`: 1.25 (inactive).
The value for `CSc1ccc(CN(C)CC(=O)NCc2ccc(F)cc2)cc1` was 1.02 (inactive); that for `CCOc1ccc2nc(Nc3nc4ccc(NC(C)=O)cc4s3)sc2c1` was 0.85 (inactive).
Take `COc1ccc(C2=NOC3(CC(=O)N(c4ccc(C)cc4)C3=O)C2)cc1` (stereo not drawn): the fold change is 0.77 (inactive).
Take `O=C(Nc1nc2ccccc2s1)c1ccc2c(c1)OCO2`: the fold change was 7.05 (active).
The same measure for `CCN(C(=O)COC(=O)c1ccc(COc2ccc3c(C)cc(=O)oc3c2)cc1)C1CCS(=O)(=O)C1` (stereo not drawn): 1.19 (inactive); for `COc1ccc(C)cc1NC(=O)CSc1ccc(Cl)cc1`: 1.29 (inactive).
The same measure for `O=C(Nc1ccc2nccnc2c1)c1ccco1`: 1.46 (inactive); for `CC(=O)NC1C(Oc2ccc(C=O)cc2)OC(COC(C)=O)C(OC(C)=O)C1OC(C)=O` (stereo not drawn): 1.36 (inactive); for `O=C(NCCCn1ccnc1)c1cc(-c2ccccc2)on1`: 8.21 (active).
As for `Nc1[nH]c(=S)nc2nc(-c3ccccc3)c(-c3ccccc3)nc12`, the fold change is 1.13 (inactive).
With `Cc1ccc(-n2c(C)cc(C(=O)CN3C(=O)C(=O)N(C4CCCC4)C3=O)c2C)cc1`, the fold change was 0.71 (inactive).
The same measure for `CCCCC(O)(CCCC)C(=O)NN(C(=O)CCl)c1ccccc1`: 4.9 (active); for `CCOC(=O)C1(Cc2cccc(OC)c2)CCN(Cc2csc(C(C)=O)c2)CC1`: 0.84 (inactive).
The same measure for `CCN(CC)CCNc1nc(-c2ccc(OC(F)F)cc2)c(C)s1`: 0.94 (inactive); for `COc1ccc(NS(=O)(=O)c2cc(NC(=O)C3CCCCC3)ccc2N2CCOCC2)cc1`: 0.72 (inactive); for `COc1ccc(C(=O)NC(=S)Nc2ccc(N3CCCC3)cc2)cc1OC`: 0.99 (inactive).
For `O=C(O)CSc1nnc(-c2ccc3c(c2)OCO3)n1-c1ccccc1`, the fold change was 1.41 (inactive).
The value for `OCC1(Cc2ccccc2C(F)(F)F)CCN(Cc2cccc3cnccc23)CC1` was 0.85 (inactive); that for `COc1ccc(OCCCC(=O)NCCc2ccccc2)cc1` was 1.08 (inactive).
The value for `CC(NCc1nc2ccccc2n1C)C12CC3CC(CC(C3)C1)C2` (stereo not drawn) was 0.85 (inactive); that for `COc1cccc(OC)c1C(=O)Nc1ccc(N2CCCCC2)cc1` was 0.92 (inactive); that for `C=CCSc1nc2ccccc2[nH]1` was 1.17 (inactive).
For `COc1ccc(/C=C2\CCc3ccccc3C2=O)c(OC)c1OC`, the fold change was 1.7 (inactive).
With `COc1cc(OC)c(C2=NOC(C(=O)Nc3c(C)n(C)n(-c4ccccc4)c3=O)C2)cc1Cl` (stereo not drawn), the fold change is 0.97 (inactive).
`CC(C)OC(=O)CN1CCN(c2ccc(Cl)cc2)CC1`: the fold change is 1.18 (inactive).
The value for `Cn1cnc(C(F)(F)F)c1-c1ccc([N+](=O)[O-])cc1` was 1.2 (inactive).
The same measure for `Cc1ccc(NC(=S)NCc2ccccc2Cl)c(C)c1`: 0.92 (inactive); for `Cc1ccccc1Nc1nc(N)nc(CSc2nnc3ccccn23)n1`: 1.69 (inactive).
On to `COc1ccc(-c2csc(Nc3ccc(O)cc3)n2)cc1`, for which the fold change is 8.49 (active).
Consider `Cc1csc(=Nc2ccccc2)n1CCO`, for which the fold change is 1.05 (inactive).
The value for `Cc1ccc(NC(=O)Nc2ccc3oc(C)nc3c2)cc1` was 5.03 (active); that for `CC(C)c1ccc(NC(=O)NC2CCCCC2)cc1` was 5.47 (active).
Consider `COCCNC(=S)N1CCC(NC(=O)C23CC4CC(CC(C4)C2)C3)CC1`, for which the fold change was 0.98 (inactive).
As for `Cc1ccc2nc(COc3ccc(N(C)S(=O)(=O)c4ccccc4)cc3)cc(=O)n2c1`, the fold change is 1.11 (inactive).
On to `COc1ccc(NC(=S)N2N=CCC2c2ccccc2)cc1` (stereo not drawn), for which the fold change was 3.93 (active).
For `N/C(=N\OC(=O)N1c2ccccc2Sc2ccccc21)c1ccc(Br)cc1`, the fold change is 1.29 (inactive).
The value for `C(=N\Nc1ccc2ccccc2n1)/c1ccc2c(c1)OCO2` was 1.78 (inactive).
Regarding `CCN(CC)C(=O)C(=O)c1cn(CC(=O)NCc2ccc3c(c2)OCO3)c2ccccc12`, the fold change was 1.39 (inactive).
On to `O=C(OCC(=O)c1c[nH]c2ccccc12)c1cccc(O)c1`, for which the fold change was 5.31 (active).
Consider `CN(CCc1ccccn1)C(=O)CCC1CCCN(Cc2ccccc2OC(F)F)C1` (stereo not drawn), for which the fold change was 1.15 (inactive).
